Source: PubChem BioAssay
Sampled rows, rich in hits. Any-hit rate of the full collection: about 21%.
DT40 TDP1 CPT: DT40-hTDP1 cell growth loss with CPT; Potency, µM (top dose mostly 46.2 µM), inactives show at the highest dose activity change, negative = growth inhibition, most hits filed as inhibitors; 12% of 420,000 active; chicken DT40 Tdp1-/-;hTDP1 cells + 20 nM CPT, ATP luminescence, 48 h; also: potency is read from the fitted curve at half-maximal effect; % is scaled to controls: 0 for no effect and ±100 for the full control effect; nearly all actives have a fitted effect of over 55% in size
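Chicken DT40 Tdp1-/- cells complemented with human TDP1, 400 cells/well, exposed to compounds plus 20 nM camptothecin for at least 48 h at 37 C; viability read as ATP content by CellTiter-Glo luminescence.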
IL1B secr inh: blocks inflammasome-driven IL-1 beta release | 4.7% of 360,000 active | THP-1 LPS/ATP IL-1B secretion, AlphaLISA, 16 h; hits give low values | activity change, % at 57.5 µM | AID 743279; in the data active = activity change below about -50%; inconclusive = mostly about -30% to -49%; also: % is scaled to controls: 0 for no effect and ±100 for the full control effect
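Secreted IL-1B measured by AlphaLISA bead assay after 16 h compound exposure of THP-1 cells; compounds (final up to 57.5 uM) added 1 h before LPS (250 ng/mL) and ATP (1.25 mM) stimulation; lower signal means less secretion.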
D3 antag: antagonists of human D3 dopamine receptor; D3R cells, DiscoveRx beta-arrestin luminescence, antagonist mode; hits give low values; max response, negative = inhibition, %; 2.5% of 360,000 active; AID 652054; in the data active = max response below about -50%; inconclusive = no clear call, values can overlap the other calls; also: % is scaled to controls: 0 for no effect and ±100 for the full control effect
Target sequence (P35462 whole entry, looked up): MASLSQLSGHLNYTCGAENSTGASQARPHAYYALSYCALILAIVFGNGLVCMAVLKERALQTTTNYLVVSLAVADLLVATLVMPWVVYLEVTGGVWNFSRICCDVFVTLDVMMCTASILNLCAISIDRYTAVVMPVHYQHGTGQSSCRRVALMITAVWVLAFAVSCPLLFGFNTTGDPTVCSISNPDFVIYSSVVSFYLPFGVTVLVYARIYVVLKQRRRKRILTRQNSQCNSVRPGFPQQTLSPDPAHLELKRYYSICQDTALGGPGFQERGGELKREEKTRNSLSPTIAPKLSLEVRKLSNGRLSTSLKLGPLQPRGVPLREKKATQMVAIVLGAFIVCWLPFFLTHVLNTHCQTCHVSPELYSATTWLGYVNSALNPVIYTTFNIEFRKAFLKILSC
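Cells plated overnight at 1500 cells/well, then exposed to library compounds with dopamine controls for 90 minutes at 37 degrees C. DiscoveRx reagent added for 30–60 minutes at room temperature; luminescence read, quantitative HTS format.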
ClpP mod: qHTS Assay for Activators of ClpP; ATP-dependent Clp protease proteolytic subunit (Bacillus subtilis (strain 168)), P80244; purified B. subtilis ClpP, FRET peptide cleavage, 20 min; Potency, µM (top dose mostly 57.5 µM), inactives show at the highest dose activity change, negative = active; 1.9% of 340,000 active; AID 651965, 2013; active = well fitted falling curve with a large enough effect; inconclusive = small, poorly fitted or top-dose-only effect; inactive = no such curve, though single readings can be large or run the other way; also: potency is read from the fitted curve at half-maximal effect; the source files actives as falling curves though it sought activators and does not explain the sign; nearly all actives have a fitted effect of over 65% in size
Target sequence (P80244 whole entry, looked up): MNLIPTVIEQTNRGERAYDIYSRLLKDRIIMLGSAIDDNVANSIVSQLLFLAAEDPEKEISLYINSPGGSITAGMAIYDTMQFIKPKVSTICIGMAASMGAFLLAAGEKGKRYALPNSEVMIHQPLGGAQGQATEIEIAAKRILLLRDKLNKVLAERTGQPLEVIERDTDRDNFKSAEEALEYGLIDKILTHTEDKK
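ClpP 10 microg/mL final, pH 8 Tris/KCl buffer with BSA, glycerol, Tween-20; compound pinned in; FRET-FV substrate; RT 20 min; Ex320/Em430; ΔFRET vs ADEP 5.8 microM, DMSO, no enzyme.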
DRD3 agonist: D3 dopamine receptor (human) agonism; 0.58% of 410,000 active; D3R DiscoveRx beta-arrestin cells, luminescence, 90 min; max activation, %; AID 652048; P35462; in the data active = max activation above about 30%; also: 0% is about no effect
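Agonist mode: compounds and dopamine controls were applied to plated cells for 90 min at 37 degrees C after an overnight attachment at 1500 cells/well. Luminescent read-out followed 30 - 60 minutes at room temperature with DiscoveRx detection reagent.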
DT40 TDP1 no CPT: qHTS for Inhibitors of human tyrosyl-DNA phosphodiesterase 1 (TDP1): qHTS in cells in absence of CPT. DT40 Tdp1-/- hTDP1 cells, no CPT, ATP luminescence, 48 h. 15% of 420,000 active. Potency, µM (titrated, usually from 46.2 µM), inactives show at the highest dose activity change, negative = growth inhibition, hits mostly inhibitors; also: potency is read from the fitted curve at half-maximal effect; % is scaled to controls: 0 for no effect and ±100 for the full control effect; nearly all actives have a fitted effect of over 55% in size
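No-CPT arm: Tdp1-/-;hTDP1 DT40 cells (400/well) plus compounds, incubated ≥48 hr at 37 °C. Readout CellTiter-Glo luminescence.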
Numbers without * were called inactive. Unless noted, calls follow the shape of the dose curve; as a rule, active = well fitted inhibition curve with a large enough effect; inconclusive = small, poorly fitted or top-dose-only effect; inactive = flat fitted curve, though single readings scatter.

What do the screens show for `COc1ccc(-c2cc3nc(C)c(CCC(=O)NCCc4ccc(Cl)cc4)c(C)n3n2)c(OC)c1`?
DT40 TDP1 CPT: 13µM*; ClpP mod: -17.5%; DRD3 agonist: -2.2; DT40 TDP1 no CPT: 29.1µM*

What do the screens show for `O=C(COC(=O)c1ccc2c(c1)OCCO2)NCCc1ccccc1`?
DT40 TDP1 CPT: -4.7%; IL1B secr inh: 12.6; D3 antag: 12.4; ClpP mod: -4.4%; DRD3 agonist: 2.7; DT40 TDP1 no CPT: -3.9%

How did COc1cc(C2c3c(-c4ccccc4O)n[nH]c3C(=O)N2Cc2ccco2)ccc1OCC(C)C (stereo not drawn) do in these assays?
DT40 TDP1 CPT: inconclusive; ClpP mod: 2.3%; DRD3 agonist: 2.0; DT40 TDP1 no CPT: 18.4µM*

What do the screens show for `COc1cc(C(=O)NNC(=S)NC(=O)/C=C/c2ccccc2)cc(OC)c1OC`?
DT40 TDP1 CPT: 16.4µM*; IL1B secr inh: 48.6; D3 antag: 25.2; DRD3 agonist: 13.7; DT40 TDP1 no CPT: inconclusive

Results for CC(C)(C)c1ccc(COn2c(=O)c(-c3ccco3)[n+]([O-])c3ccccc32)cc1 ?
DT40 TDP1 CPT: -6.3%; IL1B secr inh: 7.7; D3 antag: 43.2; ClpP mod: -0.4%; DRD3 agonist: 0.0; DT40 TDP1 no CPT: 5.0%

What do the screens show for `COc1cc(C(=O)N2CCN(CCc3ccccn3)CC2)cc(OC)c1OC`?
DT40 TDP1 CPT: 3.4%; ClpP mod: -0.2%; DRD3 agonist: -7.7; DT40 TDP1 no CPT: -17.9%

Results for S=C(Nc1ccccc1Cl)N1CCCC(c2ccccc2)=N1 ?
DT40 TDP1 CPT: inconclusive; D3 antag: -13.1; DRD3 agonist: 3.4; DT40 TDP1 no CPT: 29.1µM*

Results for COc1ccc([C@@H]2Sc3ccccc3NC(=O)[C@@H]2O)cc1 ?
DT40 TDP1 CPT: 7.6%; IL1B secr inh: 4.6; D3 antag: 2.3; ClpP mod: -1.9%; DRD3 agonist: 2.3; DT40 TDP1 no CPT: 2.3%

Results for CC1(C)CC2CC(C)(CN2C(=S)Nc2ccccc2F)C1 (stereo not drawn) ?
DT40 TDP1 CPT: 20.6µM*; IL1B secr inh: 27.3; D3 antag: 19.4; DRD3 agonist: 0.5; DT40 TDP1 no CPT: 13µM*

How did COc1ccc(NC(=O)c2c(NC(=O)COc3ccccc3)sc3c2CCCCC3)cc1 do in these assays?
DT40 TDP1 CPT: -1.4%; ClpP mod: -3.0%; DRD3 agonist: -8.3; DT40 TDP1 no CPT: -7.4%

Results for CC(=O)c1ccc(N2CCN(c3ncnc4c3cnn4-c3cc(Cl)ccc3C)CC2)cc1 ?
DT40 TDP1 CPT: 2.59µM*; ClpP mod: -11.6%; DRD3 agonist: 27.9; DT40 TDP1 no CPT: 5.8µM*

Results for CC1=NN(C(=O)COc2ccc(C)c(C)c2)C(O)(c2ccc(Cl)cc2)C1 (stereo not drawn) ?
DT40 TDP1 CPT: 13µM*; IL1B secr inh: -15.0; D3 antag: -16.6; ClpP mod: -2.2%; DRD3 agonist: -0.2; DT40 TDP1 no CPT: 14.6µM*

Results for CCOC(=O)c1ccc(NC(=O)CC2C(=O)N(c3cccc(OC)c3)C(=O)N2Cc2ccc(OC)cc2)cc1 (stereo not drawn) ?
DT40 TDP1 CPT: 20.6µM*; ClpP mod: -0.5%; DRD3 agonist: 1.3; DT40 TDP1 no CPT: inconclusive

How did Cn1c(SCC(=O)NC2CCCC2)nnc1C(F)(F)F do in these assays?
DT40 TDP1 CPT: -14.8%; IL1B secr inh: -15.2; D3 antag: 0.3; ClpP mod: -4.0%; DRD3 agonist: 0.1; DT40 TDP1 no CPT: 10.0%

Results for COC(=O)[C@]1(Cc2ccccc2)N[C@H](CN(C)C(=O)NC(C)C)[C@@H]2C(=O)N(Cc3ccccc3)C(=O)[C@@H]21 ?
DT40 TDP1 CPT: -11.3%; IL1B secr inh: 5.8; D3 antag: -21.3; ClpP mod: -2.7%; DRD3 agonist: -1.0; DT40 TDP1 no CPT: -13.8%

What do the screens show for `COc1ccccc1CNc1nc(Nc2cccc(-c3cnco3)c2)c2sccc2n1`?
DT40 TDP1 CPT: 18.4µM*; D3 antag: 0.0; ClpP mod: 4.4%; DRD3 agonist: 13.1; DT40 TDP1 no CPT: 20.6µM*

What do the screens show for `NC(=S)N/N=C/c1cccc(O)c1O`?
DT40 TDP1 CPT: 0.581µM*; IL1B secr inh: 59.4; D3 antag: 13.5; DRD3 agonist: 24.1; DT40 TDP1 no CPT: 0.92µM*

How did CCOC(=O)C1CCN(CCCSc2ccc(C)cc2)CC1 do in these assays?
DT40 TDP1 CPT: -7.9%; IL1B secr inh: 3.4; D3 antag: -86.7*; DRD3 agonist: -21.2; DT40 TDP1 no CPT: -4.2%

How did CC1=C(C(=O)Nc2cccnc2)C(c2ccc(Cl)cc2)n2nc(-c3ccccc3)nc2N1 (stereo not drawn) do in these assays?
DT40 TDP1 CPT: 16.4µM*; ClpP mod: 111.9%; DRD3 agonist: -8.3; DT40 TDP1 no CPT: inconclusive

What do the screens show for `COc1ccc(-c2cc(C(F)F)nn2-c2ccc(S(N)(=O)=O)cc2)cc1F`?
DT40 TDP1 CPT: 3.1%; DRD3 agonist: 10.7; DT40 TDP1 no CPT: -8.1%

How did CCOC(=O)c1sc(NC(=O)c2ccncc2)c(C#N)c1C do in these assays?
DT40 TDP1 CPT: 6.51µM*; IL1B secr inh: 25.5; D3 antag: 52.5; ClpP mod: -10.0%; DRD3 agonist: 15.9; DT40 TDP1 no CPT: 5.17µM*

Results for C[C@@H]1CCCCO[C@H](CN(C)C(=O)Nc2cccc3ccccc23)[C@@H](C)CN([C@H](C)CO)C(=O)c2cc(N(C)C)ccc2O1 ?
DT40 TDP1 CPT: 14.6µM*; IL1B secr inh: 5.9; D3 antag: -13.5; ClpP mod: -14.0%; DRD3 agonist: 1.3; DT40 TDP1 no CPT: 9.2µM*

How did C/C(=N\NC(=S)NCCc1ccccc1)c1cccc(Br)c1 do in these assays?
DT40 TDP1 CPT: inconclusive; IL1B secr inh: 33.5; D3 antag: 0.9; ClpP mod: -1.6%; DRD3 agonist: 9.6; DT40 TDP1 no CPT: inconclusive

What do the screens show for `Cc1ccc(C(=O)N/N=C\c2cc3c(cc2Br)OCO3)s1`?
DT40 TDP1 CPT: -1.1%; IL1B secr inh: -15.4; D3 antag: -65.5*; ClpP mod: 0.4%; DRD3 agonist: -34.8; DT40 TDP1 no CPT: inconclusive
